# IL-1B inflam inh: inflammasome signaling inhibition, IL-1 beta readout | THP-1 LPS/ATP IL-1B secretion, AlphaLISA, 16 h; hits give low values | activity change, % at 57.5 µM | actives 4.7% (n = 360,000) | AID 743279; in the data active = activity change below about -50%; inconclusive = mostly about -30% to -49%; also: % is scaled to controls: 0 for no effect and ±100 for the full control effect
#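 THP-1 cells pretreated 1 hr with compounds (up to 57.5 uM final), then stimulated with LPS (250 ng/mL final) plus ATP (1.25 mM final); secreted IL-1B measured by AlphaLISA after 16 hr, decreased signal indicating inhibition.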
# Giardia kill: kills Giardia lamblia; Giardia lamblia trophozoite viability; activity change, % at 7.66 µM, hits read low; actives 0.15% (n = 340,000); AID 540267; in the data active = activity change below about -80%; inconclusive = between about -30% and that limit;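 also: parasites exposed to compound for two days anaerobically before the ATP read; % is scaled to controls: 0 for no effect and ±100 for the full control effect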
#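 Giardia lamblia trophozoites (100 cells/well) were incubated with compounds for 48 h at 37 deg C under anaerobic conditions. Viability was read as ATP content by one-step luminescence after 15-30 min at room temperature.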
# HepG2 viability: HepG2 cytotoxicity, counter-screen for TGF-b inhibitors; HepG2 CAGA-GFP viability, ATP luminescence, 18 h; Potency, µM (series often up to 46.1 µM), for the others: at the top dose activity change, negative = cytotoxicity, hits mostly cytotoxic; actives 0.76% (n = 410,000); AID 588856; also: potency is read from the fitted curve at half-maximal effect
#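 CellTiter-Glo luminescence gave cytotoxicity after 18 hours at 37 degrees C. The cells were HepG2 CAGA-GFP in 1% FBS DMEM, stimulated with 500 pg/mL TGF-beta after compound addition. %Activity was normalised to no-cell wells (complete cell-killing) and DMSO (no toxicity), and curves were fitted and classified.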
# TGFb inhibitor: inhibitors of TGF-b signaling; HepG2 CAGA-GFP TGF-b/SMAD3 reporter, GFP fluorescence, 18 h; TGF-beta stimulated, 500 pg/mL final; Potency, µM (highest dose often 46.1 µM), inactives show at the top dose activity, negative = inhibition, usual class: inhibitors; actives 1.2% (n = 410,000); AID 588855; also: potency is read from the fitted curve at half-maximal effect; % is scaled to controls: 0 for no effect and ±100 for the full control effect; nearly all actives have a fitted effect of over 65% in size
#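 Using HEPG2 CAGA-GFP reporter cells at 1000 cells/well, we pinned test compounds, stimulated with recombinant TGF-beta (500 pg/mL final) and measured total well GFP after 18 h.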
# HT1080 IDH1KD tx: kills HT-1080 cells with IDH1 knockdown; HT-1080 IDH1 knockdown viability, ATP luminescence, 48 h; Potency, µM (top dose mostly 46.1 µM), for the others: top-dose activity, negative = toxicity, most hits filed as cytotoxic; actives 2% (n = 360,000);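 also: potency is read from the fitted curve at half-maximal effect; 0% = DMSO wells and -100% = cell-free medium wells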
#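 Viability of IDH1-knockdown HT-1080 fibrosarcoma cells was assessed by CellTiter-Glo after 48 h at 37 °C with titrated compound; concentration-effect curves were classified by fit quality and response size.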
# HT1080NT lethal: kills 2HG-producing HT-1080-NT fibrosarcoma cells. HT-1080-NT fibrosarcoma viability, CellTiter-Glo ATP luminescence, 48 h. Potency, µM (series often up to 46.1 µM), for the others: at the highest dose activity, negative = less viability, actives largely listed as cytotoxic. actives 1.6% (n = 360,000). AID 686970;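 also: NT is the 2HG producing partner of a matched IDH1 knockdown line; potency is read from the fitted curve at half-maximal effect; 0% = DMSO-treated cells and -100% = media-only wells without cells; nearly all actives have a fitted effect of over 55% in size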
#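 Luminescent CellTiter-Glo readout after 48 hours of compound exposure at 37 degrees C defined viability of HT-1080-NT cells. Activity was normalized to DMSO wells and cell-free media wells; concentration-response curves were fitted and assigned curve classes.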
# Numbers without * were called inactive; ? = inconclusive; nt = no result given; [ ] = dose if it differs, or a comment. Shown are actives, neighbours in structure and some others; about 6.5% of the full set was active somewhere. Unless noted, calls follow the shape of the dose curve; as a rule, active = well fitted curve in the direction sought with a large enough effect; inconclusive = small, poorly fitted or top-dose-only effect, or another doubt; inactive = no such curve, though single readings can be large; an effect the other way counts as inactive or inconclusive.
SMILES,IL-1B inflam inh,Giardia kill,HepG2 viability,TGFb inhibitor,HT1080 IDH1KD tx,HT1080NT lethal
C=C1C(=O)[C@]23C[C@H]1CC[C@H]2[C@]1(C)[C@@H](OC(C)=O)CC[C@@](C)(C(=O)O)[C@H]1C[C@@H]3O,-78*,nt,-79%,5.6µM*,5.8µM*,6.5µM*
CSc1ccc(C2C(C#N)=C(N)Oc3cc4c(cc32)OCO4)cc1 (stereo unspecified),-18,20,-39%,13µM*,?,18µM*
O=C(CCc1nc(-c2ccccn2)no1)NCc1ccc2c(c1)OCO2,nt,4,-3%,-6%,0%,-1%
O=C([C@@H]1CCCN1C1=NS(=O)(=O)c2ccccc21)N1CCN(c2ccccc2)CC1,-10,nt,1%,-2%,0%,2%
COc1ccccc1/C=N/Nc1cc(N(C)C)nc(N(C)C)n1,-153*,-11,-35%,0%,?,?
CCC(C(=O)NC1CCCC1)N(C(=O)Cn1nnc(-c2ccc(OC)c(OC)c2)n1)C1CCCCC1 (stereo unspecified),?,-1,-2%,5%,-5%,8%[9.24 µM]
CCCc1cc(C(=O)Nc2nnc(C)s2)cs1,-12,-8,-16%,-11%,6%,6%
COC(=O)c1[nH]c2cccc(OC)c2c1NC(=O)CN1CC2(C)CC1CC(C)(C)C2 (stereo unspecified),24,-5,-1%,?,7%,5%
Cc1cc2ccccn2c1C(=O)c1ccc([N+](=O)[O-])cc1[N+](=O)[O-],-14,-86*,2%,17%,0%,-3%
NS(=O)(=O)c1cccc(NC(=O)CSc2nn(-c3ccccc3)c(=S)s2)c1,8,-9,-8%,-9%,-18%,-17%
COc1cc(C2=NC(CO)(CO)CO2)cc(OC)c1OC,-72*,21,7%,33%,-13%,-6%
OCCN1CCN(c2ncnc3c2ncn3[C@H]2CN(Cc3ccc(-c4ccccc4)cc3)C[C@@H](CO)O2)CC1,-16,nt,-34%,-6%,?,21µM*
CCOc1cccc(CN2CCCC(C(=O)c3cccc(C(F)(F)F)c3)C2)c1O (stereo unspecified),-15,-14,-1%,7%,2%,0%
COC(=O)/C=C1\C(=O)N(c2nc3ccccc3s2)C(=S)N1c1ccc(F)cc1,-5,-6,-13%,-5%,?,-26%
CC(NC(=O)/C(C#N)=C/c1ccc(Cl)c([N+](=O)[O-])c1)c1ccccc1 (stereo unspecified),-98*,9,-112%,?,?,?
C[C@H](CO)N1C[C@H](C)[C@@H](CN(C)S(=O)(=O)c2ccc(F)cc2)Oc2c(NC(=O)CCC(F)(F)F)cccc2C1=O,?,4,9%,-2%,6%,16%
CN(C)CCn1c(NC(=O)c2ccc(Cl)cc2)nc2ccccc21,-20,13,-4%,-10%,11µM*,?
CCOc1ccc(N(C)S(=O)(=O)c2ccc(C)c(C(=O)N3CCN(Cc4ccc5c(c4)OCO5)CC3)c2)cc1,-89*,-7,-11%,-15%,-14%,-5%
COC(=O)c1cc(C)[nH]c2c(C)cc3nc4ccccc4c3c12,-98*,4,-7%,0%,?,?
CN(C)CCN(C(=O)c1ccco1)c1nc2cc3c(cc2s1)OCCO3,7,-28,0%,-10%,-13%,-22%
CCCCOC(=O)c1c(C)oc2ccc(NS(=O)(=O)c3ccc(F)cc3C)cc12,nt,nt,-106%,14µM*,nt,nt
COc1ccc(Nc2ccc(OC)cc2)cc1,-52*,4,-26%,?,12%,10%
NS(=O)(=O)c1ccc(N=Cc2c(O)n(-c3nccs3)c(=O)c3ccccc23)cc1,-20,-29,9%,-3%,16%,11%
O=C(O)C1Cc2ccccc2CN1S(=O)(=O)c1ccccc1 (stereo unspecified),10,0,-7%,-6%,10%,16%
CCN1C(=NCCCCO)N[C@@H](c2cccc(C(F)(F)F)c2)C(C(=O)OC)=C1C,-23,-30,-10%,23%,-10%,-8%
Cc1ccc(-c2csc(NC(=O)CCNC(=O)c3ccccc3Cl)n2)cc1,-53*,16,-21%,?,-18%,-10%
CCOC(=O)c1nnn(-c2nonc2N)c1COc1c(C=O)cccc1OC,13,6,-28%,-27%,5%,0%

# Screening results (PubChem BioAssay)
